# D3 ag: agonists of human D3 dopamine receptor; P35462; D3R DiscoveRx beta-arrestin cells, luminescence, 90 min; max activation, %; actives 0.58% (n = 410,000); AID 652048; in the data active means max activation above about 30%; further: 0% is about no effect
#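 Cells at 1500/well, incubated overnight, then treated with pinned compounds (dopamine as control) for 90 min at 37 degrees C. DiscoveRx reagent added for 30 - 60 minutes at room temperature; luminescence read.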
# D1 agonist: activates the human D1 dopamine receptor. AID 504660. activation, % at 2 µM. P21728. actives 1% (n = 360,000). HEK293 T-REx D1 cells, calcium flux, agonist mode; in the data active means activation above about 30%; further: 0% is about no effect
# Target sequence (P21728 whole entry, looked up): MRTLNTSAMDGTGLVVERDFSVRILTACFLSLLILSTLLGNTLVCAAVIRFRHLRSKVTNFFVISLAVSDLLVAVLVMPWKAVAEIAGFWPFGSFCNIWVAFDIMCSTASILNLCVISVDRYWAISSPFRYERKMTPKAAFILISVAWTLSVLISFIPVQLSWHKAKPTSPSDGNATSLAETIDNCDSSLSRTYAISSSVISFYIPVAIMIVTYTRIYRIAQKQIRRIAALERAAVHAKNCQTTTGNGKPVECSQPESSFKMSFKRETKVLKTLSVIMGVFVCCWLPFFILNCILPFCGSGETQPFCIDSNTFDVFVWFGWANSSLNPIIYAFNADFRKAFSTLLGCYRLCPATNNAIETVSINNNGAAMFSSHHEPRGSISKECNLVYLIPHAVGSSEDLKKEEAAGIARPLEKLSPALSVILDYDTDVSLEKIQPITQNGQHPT
#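 Tetracycline-induced HEK293 TREx D1 cells, force-coupled to calcium signalling, were dye-loaded with a no-wash calcium kit. Compound was pin-added after a 10 s baseline. Fluorescence was read kinetically at 1 cycle/s for 180 s, with calcium rises flagged as agonism.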
# Chronic BCR inh: inhibitors of chronic active B-cell receptor signaling; actives 0.05% (n = 340,000); AID 493014; Potency, µM (highest dose often 46.1 µM), for the others: at the highest dose activity change, negative = inhibition, hits mostly inhibitors; ABC-DLBCL IkBa-CBG/CBR reporter, luminescence ratio, 4 h; active means well fitted inhibition curve with a large enough effect in the signal ratio, with a control signal flat, not every such curve was filed as active; inconclusive means small, poorly fitted or top-dose-only effect, or effect the other way, or a change in a side signal; the % refers to the signal ratio;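 further: potency means the concentration at half of the fitted maximal effect; plate controls were basal doxycycline-induced cells for no effect and cells given 10 µM MG132 for full effect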
#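 Compounds up to 46 uM were incubated four hours with TMD8 cells whose green CBG68 luciferase is fused to IkappaBalpha; red CBR luminescence normalised the signal, and concentration-effect curves were fitted to fusion, red and ratio data.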
# D1 antag: blocks dopamine activation of the human D1 receptor; actives 3.2% (n = 360,000); HEK293 TREx D1 cells, calcium flux, dopamine EC80; stronger effect = lower value; activity change, negative = inhibition, % at 10 µM; P21728; in the data active means activity change below about -30%; further: on the % scale 0 is the no-effect control and ±100 the full control effect
#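 Using tetracycline-induced force-coupled D1 Hek293 cells and a calcium dye, signals were followed for 180 s after compound, then for 180 s after EC80 dopamine, to detect inhibitors.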
# D3 antag: D3 dopamine receptor (human) antagonism. P35462. D3R cells, DiscoveRx beta-arrestin luminescence, antagonist mode; stronger effect = lower value. max response, negative = inhibition, %. actives 2.5% (n = 360,000). AID 652054; in the data active means max response below about -50%; inconclusive means no clear call, values can overlap the other calls; further: on the % scale 0 is the no-effect control and ±100 the full control effect
#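 Cells expressing the human receptor were seeded at 1500 cells/well, incubated overnight at 37 degrees C in 5% CO2, then exposed to library compounds with dopamine controls for 90 minutes at 37 degrees C before luminescent detection.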
# D1 potentiator: human D1 dopamine receptor positive modulation. actives 0.036% (n = 360,000). HEK293 TREx D1 cells, calcium flux, dopamine EC20 potentiation. potentiation, % at 10 µM; in the data active means potentiation above about 30%; further: 0% is about no effect
# Numbers without * were called inactive; ? = inconclusive; . = no result shown; [ ] = remark or other dose. Sampled rows, rich in hits. Any-hit rate of the full collection: about 6%.
SMILES,D3 ag,D1 agonist,Chronic BCR inh,D1 antag,D3 antag,D1 potentiator
Cc1ccc2[nH]c(=O)c3cc(C(=O)NC4CCC(C)CC4)sc3c2c1 (centres undefined),2.8,0.7,.,-42.8*,.,-5.2
CCOc1cc(/C=C2\SC(=S)N(NS(=O)(=O)c3ccccc3)C2=O)ccc1O,-8.1,23.4,0.7%,-10.8,-15.2,4.8
Cc1ccc(C(=O)Nc2ccc(N3CCOCC3)cc2N2CCOCC2)cc1,3.3,2.3,-6.5%,-68.9*,1.6,-18.7
O=C(Cn1nc(-c2ccccc2)ccc1=O)NCCN1CCN(c2cccc(Cl)c2)CC1,-30.8,2.7,?,-1.1,-60.2*,-8.6
CC1=Nc2cc(C(=O)NCc3ccccc3Cl)ccc2Sc2c(C)ccc(C)c21,-5.1,6.3,.,21.1,.,4.5
O=C(c1ccccc1)c1ccc(OCCCN2CCCC2)cc1,-14.4,9.1,9.5%,19.2,-5.6,-1.6
Cc1sc2ncnc(NC3CCN(Cc4ccccc4)CC3)c2c1C,-12.1,7.9,-1.3%,-53.1*,-74.9*,-16.5
CCOC(=O)c1c(NC(=O)CSc2nnc3c(n2)[nH]c2ccccc23)sc2c1CCN(C)C2,1.1,.,.,.,-60.2*,.
N#Cc1cc2nc(O)c(O)nc2cc1[N+](=O)[O-],-33.0,-0.1,-4.4%,-0.5,?,-0.9
CCOc1cc(S(=O)(=O)NCCc2c(C)[nH]c3ccc(C)cc23)ccc1Br,-3.2,-0.4,.,0.4,.,-4.7
COc1ccc(C(CNC(=O)Cc2ccccc2Cl)N2CCCCC2)cc1 (centres undefined),-28.2,0.9,?,16.6,-86.3*,-1.2
Cc1ccc(OCC(=O)N(C)CC(=O)N(CC(C)C)c2c(N)n(CC(C)C)c(=O)[nH]c2=O)c(C)c1,4.7,1.2,-2.8%,-31.0*,12.7,-2.9
Clc1ccc(-c2nnnn2-c2ccc(Cl)cc2)cc1,-1.6,0.9,-1.5%,-9.3,-8.5,-17.0
N=c1n(CC(=O)c2ccc(Br)s2)c2ccccc2n1Cc1ccccc1,-9.0,48.7*,?,-20.5,19.0,-3.0
Cc1ccc(CNC(=O)c2cc3c(=O)n(Cc4ccco4)ccc3nc2C)cc1,28.7,2.5,.,0.3,.,-7.6
COC(=O)c1cn[nH]c1N,3.0,3.9,9.4%,-30.4*,14.0,-10.4
Cc1ccc(-c2nc(N)s[n+]2-c2ccccc2)cc1,-3.0,1.2,-21.0%,-37.0*,12.3,3.1
Cc1ccc(S(=O)(=O)Nc2cc(Cl)c3oc4c(c3c2)C(=O)CC(C)(C)C4)cc1,1.3,3.3,.,6.2,.,-1.2
CCCCC(=O)Nc1ccc(Cl)cn1,-2.8,0.3,?,-15.4,13.7,-0.5
CSc1nnc(-c2ccccc2N=Cc2c(C)[nH]n(-c3ccccc3)c2=O)c(=O)[nH]1,-12.7,-1.4,17.8%,-33.0*,0.0,0.6
CC(=O)N1N=C(c2ccc(Cl)cc2)OC1c1ccc(C(C)C)cc1 (centres undefined),-10.3,3.9,0.4%,-18.5,2.2,-1.9
COc1cccc(CNC(=O)Cc2ccc(NC(=O)N3CCCCc4ccccc43)cc2)c1OC,-0.5,6.6,.,0.2,.,-5.4
C=CCn1c(SCC(=O)N2CCCC2=O)nc2sc(CC)cc2c1=O,11.9,7.5,6.3%,4.3,62.1,-2.1
Cc1ccc(/C=C/c2onc(C)c2S(=O)(=O)N2CCC(C(=O)Nc3ccc(C)c(N(C)C)c3)CC2)cc1,0.7,3.9,.,-12.9,.,-3.2
CCCc1nc2ccccc2c(C(=O)OCC(=O)NC2CC2)c1CC,2.9,.,0.6%,.,30.7,.
SMILES,D3 ag,D1 agonist,Chronic BCR inh,D1 antag,D3 antag,D1 potentiator
CCN1CCN(c2cc(C)c3cc(NC(=O)c4ccncc4)ccc3n2)CC1,-5.6,1.6,-0.3%,2.3,-13.2,-2.1
CC(=O)N1CCN(Cc2nc3scc(-c4ccccc4)c3c(=O)[nH]2)CC1,-2.1,-0.5,-3.4%,-7.6,-10.4,-6.5
Cc1ccc(C(NC(=O)/C=C\c2ccc3c(c2)OCO3)C(=O)Nc2ccc3c(c2)OCO3)cc1 (centres undefined),-27.8,8.4,?,-4.4,-88.4*,-0.8
O=C(c1cc2ncc(CCCl)cn2n1)N1CCCCCC1,-14.2,2.2,?,-48.2*,-14.2,-4.3
COc1ccc(-n2nc([N+](=O)[O-])c(=NCc3cccnc3)n2O)cc1,-25.0,0.6,10.4%,-6.9,9.2,1.2
COc1cc2c(cc1OC)CN(Cc1cccs1)CC2,-12.1,-4.0,?,5.7,-54.2*,4.6
COc1ccc(OC)c(NC(=O)COC(=O)/C=C/c2ccc(Cl)cc2)c1,13.1,-2.2,1.2%,-32.5*,11.0,-8.2
CCCCCCCCCCOC(=O)C[N+](C)(C)C/C=C(/C)Cl,-2.1,54.8*,?,-4.2,0.7,-3.0
O=C(NCC1COc2ccccc2O1)c1ccc(NC(=O)c2ccco2)cc1 (centres undefined),-2.0,3.8,0.0%,-30.2*,-16.6,-7.3
COc1ccc(-c2nc(C#N)c(N3CCc4ccccc4C3)o2)cc1OC,35.5*,-0.3,1.4%,6.3,52.6,-8.0
CC1(C(=O)Nc2ccc3c(c2)OCO3)CCN1C(=O)CC1CC1 (centres undefined),-3.8,.,.,.,?,.
COc1ccc(OC)c(CCNC(=O)C(C)n2c(C)c3cnn(-c4ccccc4)c(=O)c3c2C)c1 (centres undefined),-14.2,-2.7,.,-7.7,.,-1.4
CC1(C)CC(=O)C2=C(C1)Nc1ccccc1S2,-5.4,2.3,-4.4%,-15.7,-8.2,-4.5
COC(=O)[C@@]12C[C@@H](CC(=O)NCc3cccc4ccccc34)C(=O)N(Cc3ccc4c(c3)OCO4)C1=CCC(C)(C)C2,-10.3,.,.,.,-0.4,.
CCn1c(SCc2nc3ccccc3s2)nc2cc(S(=O)(=O)N3CCOCC3)ccc21,-5.0,.,.,.,-19.6,.
COCCCNC(=O)c1oc2c(c1C)-c1nn(Cc3cccc(Cl)c3)cc1CC2,-11.8,-0.1,.,4.5,.,0.1
COc1ccc([S+](=O)([O-])N2CCN([S+](=O)([O-])c3ccc4c(c3)OCCO4)CC2)c(OC)c1,.,6.6,.,-16.6,.,5.2
C/C(=N\NC(=O)c1nnn(-c2nonc2N)c1-c1ccc2c(c1)OCO2)c1cccs1,-2.9,182.9*,-0.8%,62.1,-18.3,6.3
CC1CCN(CC(O)COc2ccc(F)cc2)CC1 (centres undefined),-14.8,2.2,18.8%,-49.4*,?,.
CCCN1Cc2cccc(C(=O)N3CCN(c4cc(Cl)ccc4C)CC3)c2C1=O,-4.5,27.0,?,-3.0,-50.8*,.
